Data published in the supplement of paper PMC11732987, “Enantioselective OTUD7B fragment discovery through chemoproteomics screening and high-throughput optimisation” (Communications Chemistry, 2025).

How the values were obtained:
Assay in all cases: log2 ratio of Biotin-Ahx-Ub-VS probe labelling (fragment/DMSO); higher = less target engagement (more negative = stronger competition), active = hit call of the paper (q ≤ 0.05, log2 ratio ≤ -1)
Conditions in all cases: compound concentration: 200 uM; treatment time: 3 h
USP34 = USP34 (UniProt Q70CQ2)
USP34, sequence (Q70CQ2 whole entry, the tested form may be a part): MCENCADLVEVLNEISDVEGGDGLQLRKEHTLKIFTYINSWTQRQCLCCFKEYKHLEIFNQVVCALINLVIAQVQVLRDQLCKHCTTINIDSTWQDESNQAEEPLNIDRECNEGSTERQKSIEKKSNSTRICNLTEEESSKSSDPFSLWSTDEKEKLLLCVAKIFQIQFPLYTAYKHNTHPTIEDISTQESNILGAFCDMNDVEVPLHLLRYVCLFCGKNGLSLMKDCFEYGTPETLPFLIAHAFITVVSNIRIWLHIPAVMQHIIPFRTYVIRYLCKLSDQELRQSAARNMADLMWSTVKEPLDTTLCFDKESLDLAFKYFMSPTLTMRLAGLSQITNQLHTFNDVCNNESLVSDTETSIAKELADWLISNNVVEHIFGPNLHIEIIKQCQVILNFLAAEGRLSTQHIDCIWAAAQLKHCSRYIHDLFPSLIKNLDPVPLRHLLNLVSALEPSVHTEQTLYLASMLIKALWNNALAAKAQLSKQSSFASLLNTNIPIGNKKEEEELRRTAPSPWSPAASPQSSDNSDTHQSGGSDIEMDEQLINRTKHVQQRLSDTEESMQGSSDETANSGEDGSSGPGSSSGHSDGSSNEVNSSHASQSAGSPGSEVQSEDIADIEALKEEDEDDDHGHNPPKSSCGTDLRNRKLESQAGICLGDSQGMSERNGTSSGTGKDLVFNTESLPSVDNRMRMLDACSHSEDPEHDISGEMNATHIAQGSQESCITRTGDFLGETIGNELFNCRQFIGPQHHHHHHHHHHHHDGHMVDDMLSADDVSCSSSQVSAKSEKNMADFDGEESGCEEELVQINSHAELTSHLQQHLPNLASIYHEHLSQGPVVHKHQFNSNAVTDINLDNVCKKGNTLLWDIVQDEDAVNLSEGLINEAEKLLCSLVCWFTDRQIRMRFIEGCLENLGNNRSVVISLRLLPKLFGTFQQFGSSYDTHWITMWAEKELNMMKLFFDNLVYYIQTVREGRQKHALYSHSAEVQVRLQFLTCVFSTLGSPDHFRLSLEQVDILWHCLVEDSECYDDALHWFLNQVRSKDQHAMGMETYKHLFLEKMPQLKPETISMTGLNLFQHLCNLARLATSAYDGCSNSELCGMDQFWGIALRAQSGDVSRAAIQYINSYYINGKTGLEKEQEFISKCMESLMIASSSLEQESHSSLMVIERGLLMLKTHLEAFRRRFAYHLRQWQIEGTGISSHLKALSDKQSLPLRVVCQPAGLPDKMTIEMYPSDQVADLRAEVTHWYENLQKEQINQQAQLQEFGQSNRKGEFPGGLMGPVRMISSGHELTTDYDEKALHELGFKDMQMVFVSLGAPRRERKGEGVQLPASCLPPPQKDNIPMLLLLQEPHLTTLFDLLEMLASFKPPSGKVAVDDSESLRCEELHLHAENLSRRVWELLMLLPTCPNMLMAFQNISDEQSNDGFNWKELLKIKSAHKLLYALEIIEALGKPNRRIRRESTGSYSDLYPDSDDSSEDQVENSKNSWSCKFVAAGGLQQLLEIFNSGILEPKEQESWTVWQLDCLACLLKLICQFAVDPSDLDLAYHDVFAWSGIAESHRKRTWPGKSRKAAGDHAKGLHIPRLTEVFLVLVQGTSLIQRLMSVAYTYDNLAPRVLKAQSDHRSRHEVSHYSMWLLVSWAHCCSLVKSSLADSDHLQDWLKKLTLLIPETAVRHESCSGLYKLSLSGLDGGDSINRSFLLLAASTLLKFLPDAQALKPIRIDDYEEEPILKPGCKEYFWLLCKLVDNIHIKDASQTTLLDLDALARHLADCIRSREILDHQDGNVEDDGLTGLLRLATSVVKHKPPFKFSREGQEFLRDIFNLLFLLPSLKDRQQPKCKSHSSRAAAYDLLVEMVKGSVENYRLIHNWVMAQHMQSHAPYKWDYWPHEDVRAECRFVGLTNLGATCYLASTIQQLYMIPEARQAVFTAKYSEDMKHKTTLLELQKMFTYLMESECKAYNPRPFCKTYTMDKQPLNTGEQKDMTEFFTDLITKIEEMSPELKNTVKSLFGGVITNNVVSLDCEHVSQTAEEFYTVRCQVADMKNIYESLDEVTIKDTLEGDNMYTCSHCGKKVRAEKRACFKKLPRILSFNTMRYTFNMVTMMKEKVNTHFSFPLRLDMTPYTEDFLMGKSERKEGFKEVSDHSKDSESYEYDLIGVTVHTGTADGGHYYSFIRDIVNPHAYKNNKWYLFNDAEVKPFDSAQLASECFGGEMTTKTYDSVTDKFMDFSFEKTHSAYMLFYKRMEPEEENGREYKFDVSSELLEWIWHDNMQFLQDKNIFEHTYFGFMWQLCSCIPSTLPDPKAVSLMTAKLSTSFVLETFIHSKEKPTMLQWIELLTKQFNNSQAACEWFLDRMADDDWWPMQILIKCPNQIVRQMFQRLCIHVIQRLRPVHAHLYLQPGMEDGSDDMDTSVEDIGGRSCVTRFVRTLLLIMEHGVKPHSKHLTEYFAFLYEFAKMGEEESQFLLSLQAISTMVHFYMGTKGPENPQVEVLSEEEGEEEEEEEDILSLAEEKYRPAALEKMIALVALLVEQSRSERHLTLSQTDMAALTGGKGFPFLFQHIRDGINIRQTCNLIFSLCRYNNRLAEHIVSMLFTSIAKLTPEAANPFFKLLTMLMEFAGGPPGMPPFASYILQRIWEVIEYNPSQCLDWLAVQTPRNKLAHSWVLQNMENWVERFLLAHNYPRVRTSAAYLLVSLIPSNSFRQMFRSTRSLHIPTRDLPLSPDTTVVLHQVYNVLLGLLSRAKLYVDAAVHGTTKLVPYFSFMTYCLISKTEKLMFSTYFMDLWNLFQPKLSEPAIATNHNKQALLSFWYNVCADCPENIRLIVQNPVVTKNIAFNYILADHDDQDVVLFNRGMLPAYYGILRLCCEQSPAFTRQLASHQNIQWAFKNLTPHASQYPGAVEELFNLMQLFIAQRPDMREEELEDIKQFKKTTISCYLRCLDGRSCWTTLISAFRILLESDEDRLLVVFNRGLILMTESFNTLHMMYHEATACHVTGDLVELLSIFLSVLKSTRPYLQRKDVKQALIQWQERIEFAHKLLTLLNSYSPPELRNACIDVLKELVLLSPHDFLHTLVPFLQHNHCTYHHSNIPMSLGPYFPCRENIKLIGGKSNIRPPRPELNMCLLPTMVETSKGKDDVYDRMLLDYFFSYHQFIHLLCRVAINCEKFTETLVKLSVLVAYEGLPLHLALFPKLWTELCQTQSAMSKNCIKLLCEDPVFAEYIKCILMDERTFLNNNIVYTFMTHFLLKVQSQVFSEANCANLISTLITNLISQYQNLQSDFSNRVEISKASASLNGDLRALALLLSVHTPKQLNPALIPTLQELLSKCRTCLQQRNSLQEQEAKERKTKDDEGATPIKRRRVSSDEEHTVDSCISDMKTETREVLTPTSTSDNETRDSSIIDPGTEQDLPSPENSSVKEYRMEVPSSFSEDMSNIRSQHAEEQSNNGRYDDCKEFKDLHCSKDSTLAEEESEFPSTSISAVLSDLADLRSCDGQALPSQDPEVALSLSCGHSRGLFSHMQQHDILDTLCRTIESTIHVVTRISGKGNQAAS
Outline: (§1)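 Values give the average log2 ratio of fragment to vehicle, assessed by unpaired t-test on global-median-normalised Spectronaut label-free quantities. Proteins needed ≥2 unique peptides. HEK293T lysate (495 µg per sample) was treated in triplicate with fragment at 200 µM or vehicle for 3 h and then with Biotin-Ahx-Ub-VS at 0.5 µM final for 1 h. Labelled DUBs were NeutrAvidin-enriched, digested and run by diaPASEF LC-MS/MS.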

USP36 = biological target: T1, USP36 (UniProt Q9P275)
T1 sequence (whole entry): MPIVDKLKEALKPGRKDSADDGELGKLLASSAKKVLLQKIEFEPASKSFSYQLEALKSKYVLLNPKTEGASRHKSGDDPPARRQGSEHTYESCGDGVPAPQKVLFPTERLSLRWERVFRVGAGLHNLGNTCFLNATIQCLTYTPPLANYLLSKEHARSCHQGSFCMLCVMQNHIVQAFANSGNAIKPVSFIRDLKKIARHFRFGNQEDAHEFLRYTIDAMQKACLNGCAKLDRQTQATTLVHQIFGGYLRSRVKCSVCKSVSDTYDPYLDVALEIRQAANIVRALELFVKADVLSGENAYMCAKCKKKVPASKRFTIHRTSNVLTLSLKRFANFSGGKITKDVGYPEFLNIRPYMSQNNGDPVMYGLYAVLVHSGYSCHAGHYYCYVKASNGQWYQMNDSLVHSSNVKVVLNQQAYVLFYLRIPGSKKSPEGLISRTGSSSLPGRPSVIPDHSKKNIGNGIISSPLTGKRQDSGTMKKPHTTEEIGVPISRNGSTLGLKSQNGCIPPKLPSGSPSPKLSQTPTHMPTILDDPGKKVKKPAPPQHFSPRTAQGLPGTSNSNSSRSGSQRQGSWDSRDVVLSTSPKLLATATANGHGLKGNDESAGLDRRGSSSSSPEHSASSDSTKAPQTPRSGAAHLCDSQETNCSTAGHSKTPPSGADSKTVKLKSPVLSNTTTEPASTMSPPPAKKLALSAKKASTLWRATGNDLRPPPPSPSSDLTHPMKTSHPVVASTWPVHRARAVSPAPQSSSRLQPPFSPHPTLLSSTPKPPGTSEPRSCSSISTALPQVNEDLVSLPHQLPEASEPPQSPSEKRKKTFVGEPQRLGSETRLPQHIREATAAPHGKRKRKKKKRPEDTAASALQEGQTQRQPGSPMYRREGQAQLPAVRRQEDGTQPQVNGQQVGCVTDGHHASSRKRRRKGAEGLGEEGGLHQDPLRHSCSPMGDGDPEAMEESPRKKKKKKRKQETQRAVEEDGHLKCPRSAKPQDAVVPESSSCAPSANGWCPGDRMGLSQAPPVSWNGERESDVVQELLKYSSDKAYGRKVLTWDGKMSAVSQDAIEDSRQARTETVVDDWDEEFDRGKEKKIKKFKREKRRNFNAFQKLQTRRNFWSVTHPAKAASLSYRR
Outline: as §1

USP38 = biological target: T2, USP38 (UniProt Q8NB14)
T2 sequence (whole entry): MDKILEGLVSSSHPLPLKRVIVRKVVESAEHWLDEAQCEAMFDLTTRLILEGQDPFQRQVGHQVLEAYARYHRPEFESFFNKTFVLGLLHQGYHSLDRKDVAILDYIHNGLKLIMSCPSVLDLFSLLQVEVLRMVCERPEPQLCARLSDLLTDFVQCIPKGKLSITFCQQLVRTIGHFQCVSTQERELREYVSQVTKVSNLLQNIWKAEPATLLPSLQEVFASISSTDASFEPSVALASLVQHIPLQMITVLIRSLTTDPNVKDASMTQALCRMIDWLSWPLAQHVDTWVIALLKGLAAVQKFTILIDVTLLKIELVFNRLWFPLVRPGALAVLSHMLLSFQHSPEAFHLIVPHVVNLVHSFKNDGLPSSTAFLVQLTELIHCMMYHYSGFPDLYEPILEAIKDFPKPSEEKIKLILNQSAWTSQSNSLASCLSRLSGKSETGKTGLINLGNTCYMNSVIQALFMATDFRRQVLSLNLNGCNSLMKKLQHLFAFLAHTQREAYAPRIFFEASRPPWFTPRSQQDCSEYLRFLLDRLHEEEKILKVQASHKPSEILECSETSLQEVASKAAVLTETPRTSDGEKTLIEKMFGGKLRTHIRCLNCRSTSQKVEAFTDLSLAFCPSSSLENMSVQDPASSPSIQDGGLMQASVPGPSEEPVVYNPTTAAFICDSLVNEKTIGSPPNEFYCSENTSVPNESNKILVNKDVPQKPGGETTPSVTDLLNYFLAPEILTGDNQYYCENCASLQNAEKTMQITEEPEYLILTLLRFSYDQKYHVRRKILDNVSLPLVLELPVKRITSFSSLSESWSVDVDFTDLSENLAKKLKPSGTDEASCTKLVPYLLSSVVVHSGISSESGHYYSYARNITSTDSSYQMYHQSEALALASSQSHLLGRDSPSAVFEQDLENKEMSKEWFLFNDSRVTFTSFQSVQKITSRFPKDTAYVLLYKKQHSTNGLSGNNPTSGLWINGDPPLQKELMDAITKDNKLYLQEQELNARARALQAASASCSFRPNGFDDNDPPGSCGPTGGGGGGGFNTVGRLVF
Outline: as §1

USP39 = biological target: T3, USP39 (UniProt Q53GS9)
T3 sequence (whole entry): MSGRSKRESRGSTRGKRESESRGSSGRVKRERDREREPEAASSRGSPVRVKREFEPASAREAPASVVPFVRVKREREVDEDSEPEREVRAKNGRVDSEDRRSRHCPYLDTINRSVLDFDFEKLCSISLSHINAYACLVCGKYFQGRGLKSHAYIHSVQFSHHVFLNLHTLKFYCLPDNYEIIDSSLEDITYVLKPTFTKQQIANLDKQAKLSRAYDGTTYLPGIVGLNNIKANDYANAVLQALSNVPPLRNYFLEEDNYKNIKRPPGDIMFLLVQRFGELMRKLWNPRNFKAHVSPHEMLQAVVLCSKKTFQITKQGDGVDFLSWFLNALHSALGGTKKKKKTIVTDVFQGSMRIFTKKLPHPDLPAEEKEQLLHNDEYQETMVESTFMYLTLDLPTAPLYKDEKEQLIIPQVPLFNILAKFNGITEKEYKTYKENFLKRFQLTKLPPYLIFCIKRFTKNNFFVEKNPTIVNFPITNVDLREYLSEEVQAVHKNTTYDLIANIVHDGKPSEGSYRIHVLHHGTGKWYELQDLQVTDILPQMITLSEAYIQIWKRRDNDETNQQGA
Outline: as §1

USP4 = biological target: T4, USP4 (UniProt Q13107)
T4 sequence (whole entry): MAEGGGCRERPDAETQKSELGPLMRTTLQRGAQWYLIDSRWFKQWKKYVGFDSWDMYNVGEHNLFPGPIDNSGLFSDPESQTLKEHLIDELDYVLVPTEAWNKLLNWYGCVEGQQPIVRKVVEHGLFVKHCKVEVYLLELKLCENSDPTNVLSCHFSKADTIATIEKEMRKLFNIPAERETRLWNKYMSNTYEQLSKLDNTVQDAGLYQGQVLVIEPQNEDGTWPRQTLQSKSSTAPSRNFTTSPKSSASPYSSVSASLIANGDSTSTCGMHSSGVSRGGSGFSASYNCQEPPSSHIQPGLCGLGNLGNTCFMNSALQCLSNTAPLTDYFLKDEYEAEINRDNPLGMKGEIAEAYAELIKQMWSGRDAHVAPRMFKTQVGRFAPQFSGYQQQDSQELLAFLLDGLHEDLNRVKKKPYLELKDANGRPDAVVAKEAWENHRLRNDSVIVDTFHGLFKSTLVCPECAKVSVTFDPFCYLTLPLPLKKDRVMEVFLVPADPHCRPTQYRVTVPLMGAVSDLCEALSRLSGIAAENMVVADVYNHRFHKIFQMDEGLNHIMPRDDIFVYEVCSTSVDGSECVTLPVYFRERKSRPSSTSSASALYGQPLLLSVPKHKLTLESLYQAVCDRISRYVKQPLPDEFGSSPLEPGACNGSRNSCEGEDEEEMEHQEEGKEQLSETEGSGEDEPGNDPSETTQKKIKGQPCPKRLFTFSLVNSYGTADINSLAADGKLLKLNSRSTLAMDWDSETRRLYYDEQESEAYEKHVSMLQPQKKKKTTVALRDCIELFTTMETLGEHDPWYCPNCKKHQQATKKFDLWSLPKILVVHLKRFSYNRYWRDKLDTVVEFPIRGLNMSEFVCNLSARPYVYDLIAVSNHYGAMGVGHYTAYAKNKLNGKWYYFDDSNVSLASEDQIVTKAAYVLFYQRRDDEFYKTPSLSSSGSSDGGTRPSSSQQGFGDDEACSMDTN
Outline: as §1

Measured: log2 ratio of Biotin-Ahx-Ub-VS probe labelling

N#Cc1cnn(-c2ccccc2)c1NC(=O)CCl
inactive: USP34 0.0145 | USP36 -0.28 | USP38 -0.229 | USP39 -0.0134 | USP4 -0.24
